PubChem BioAssay (Tox21)
Inconclusive results are not listed. Entries that show only a call come without a potency. Values without a mark were called inactive. The source made the active and inactive calls. Calls follow the shape of the full dose curve.

Target: Retinoic acid receptor RXR-alpha (Homo sapiens) (UniProt P19793)
Test: qHTS assay to identify small molecule agonists of the RXR signaling pathway (AID 1159527); also: nearly all actives have a fitted effect of over 35% in size
Details: HEK293T RXRa-UAS-bla, beta-lactamase ratio, 16 h; series mostly up to 35.3 µM
Source text: U.S. Tox21 Program National Center for Advancing Translational Sciences [NCATS] NIH Chemical Genomics Center [NCGC] U.S. Environmental Protection Agency [EPA] National Institutes of Environmental Health Sciences [NIEHS] National Toxicology Program [NTP] U.S. Food and Drug Administration [FDA] Tox21 Assay Overview: The Retinoid X receptor (RXR), a nuclear hormone receptor expressed in liver, spleen, placenta, epidermis, central nervous system. These receptors are able to form homo and heterodimers with other nuclear receptors and due to this heterodimerizing ability, RXR functions as master regulators producing diverse physiological effects. Three subtypes of RXR exist; alpha, beta and gamma. Retinoid X receptor alpha (RXR-alpha) has potential roles in metabolic signaling pathways, skin alopecia, dermal cysts, cardiac development, insulin sensitization etc. Therefore screening environmental chemicals on RXR-alpha signaling can be used for the studies focused on such therapeutic applications. For quantification of RXR-alpha ligands signaling, GeneBLAzer RXR alpha-UAS-bla HEK 293T (Life Technologies, Carlsbad, CA) cells containing a beta-lactamase reporter-gene under control of Retinoid X receptor-alpha response element were used to screen Tox21 10K library.
Tox21 Assay Protocol Summary: RXR-alpha HEK 293T cells were dispensed at 2,000 cells/6 uL of assay medium containing 2% charcoal-stripped FBS using a Multidrop Combi (ThermoFisher Scientific, Waltham, MA) dispenser. The assay was performed in black wall/clear-bottom 1536-well plates (Greiner Bio-One North America Inc. Monroe, NC). 9-cis retinoic acid was used as a positive control in the agonist mode screen. After the assay plates were incubated at 37 C and 5% CO2 for 5 hr, 23 nL of compounds dissolved in DMSO, positive controls or DMSO only were transferred to the assay plate by a Pintool station (Kalypsys, San Diego, CA). The assay plates were incubated at 37 C and 5% CO2 for 16 hr. One uL of LiveBLAzer B/G FRET substrate (Life Technologies) was added using a Flying Reagent Dispenser (Aurora Discovery, San Diego, CA) and the plates were incubated at room temperature for 2 hr. Fluorescence intensity (405 nm excitation, 460/530 nm emission) was measured using an Envision plate reader (PerkinElmer, Shelton, CT).

Sequence of Retinoic acid receptor RXR-alpha (Homo sapiens) (P19793 whole entry, looked up): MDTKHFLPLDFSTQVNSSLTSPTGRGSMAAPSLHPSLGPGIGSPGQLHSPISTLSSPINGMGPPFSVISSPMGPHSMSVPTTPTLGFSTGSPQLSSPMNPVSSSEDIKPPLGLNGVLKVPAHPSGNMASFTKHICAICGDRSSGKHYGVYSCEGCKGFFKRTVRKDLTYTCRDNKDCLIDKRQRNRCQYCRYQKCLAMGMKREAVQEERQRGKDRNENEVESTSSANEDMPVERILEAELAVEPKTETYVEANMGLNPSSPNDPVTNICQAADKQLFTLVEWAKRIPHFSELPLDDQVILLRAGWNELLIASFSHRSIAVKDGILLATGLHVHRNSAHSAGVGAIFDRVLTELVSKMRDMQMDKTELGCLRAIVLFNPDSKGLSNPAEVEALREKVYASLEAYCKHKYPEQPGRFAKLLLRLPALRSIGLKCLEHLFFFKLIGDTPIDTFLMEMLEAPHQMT

Row | SMILES | Potency | activation
1 | COc1cc(C(=O)N2CCCCCCC2)cc(OC)c1OC | inactive | –
2 | CC(=O)OC/C=C(\C)CC/C=C(\C)CCC=C(C)C | inactive | –
3 | CCCCCCCCCCCC | inactive | –
4 | C=C[Si](OC(=C)C)(OC(=C)C)OC(=C)C | inactive | –
5 | CC1(C)C(O)C(C)(C)C1O (stereo not given) | inactive | –
6 | O=C(O)Cc1ccc(CCNS(=O)(=O)c2ccc(Cl)cc2)cc1 | inactive | –
7 | CN1CC(=O)NC1=N | inactive | –
8 | O=C1CC2CC1C1CCCC21 (stereo not given) | inactive | –
9 | CN1N=C(C(N)=O)CCC1=O | inactive | –
10 | O=C[C@H](O)[C@@H](O)[C@H](O)[C@H](O)CO | inactive | –
11 | CCN1CCC[C@H]1CNC(=O)c1c(O)c(Cl)cc(Cl)c1OC | inactive | –
12 | CCCC(=O)O[C@]1(C(=O)CO)CC[C@H]2[C@@H]3CCC4=CC(=O)CC[C@]4(C)[C@H]3[C@@H](O)C[C@@]21C | inactive | –
13 | CCOC(=O)c1c(C)n(C)c2ccc(O)cc12 | inactive | –
14 | C[C@@H]1CCN(C(=O)[C@H](CCCN=C(N)N)NS(=O)(=O)c2cccc3c2NC[C@H](C)C3)[C@@H](C(=O)O)C1 | inactive | –
15 | O=C(O)CCCl | inactive | –
16 | CCC(C)C1CCCCC1=O (stereo not given) | inactive | –
17 | NC(=O)c1ccc(N)cc1 | inactive | –
18 | CC(C)NCC(O)c1ccc(NS(C)(=O)=O)cc1 (stereo not given) | inactive | –
19 | CC(C)NC(=O)NC(C)C | inactive | –
20 | CCCCCOC(=O)CCCCC | inactive | –

Row | SMILES | Potency | activation
21 | N=C(N)c1ccc(OCCCOc2ccc(C(=N)N)cc2)cc1 | inactive | –
22 | CCCc1cc(C(N)=S)ccn1 | inactive | –
23 | CC(C)(CC(=O)O)C(=O)O | inactive | –
24 | CC(C)c1cc2c(cc1S(=O)(=O)O)[C@@]1(C)CCC[C@@](C)(C(=O)O)[C@@H]1CC2 | inactive | –
25 | CCOC(=O)CCC(C)=O | inactive | –
26 | Cc1c(NC(C)C)c(=O)n(-c2ccccc2)n1C | inactive | –
27 | CO[C@]12C[C@@H](COC(=O)c3cncc(Br)c3)CN(C)[C@@H]1Cc1cn(C)c3cccc2c13 | inactive | –
28 | CCOC(=O)c1ccc(C)cc1 | inactive | –
29 | Cc1cc(O)cc2c1O[C@](C)(CCC[C@H](C)CCC[C@H](C)CCCC(C)C)CC2 | inactive | –
30 | Nc1nc2c(ncn2COC(CO)CO)c(=O)[nH]1 | inactive | –
31 | CC/C=C\CC/C=C/C(OCC)OCC | inactive | –
32 | CC[N+](C)(C)c1cccc(O)c1 | inactive | –
33 | Oc1ccc(C2CNCCc3c2cc(O)c(O)c3Cl)cc1 (stereo not given) | inactive | –
34 | CC(=O)Nc1ccc(S(N)(=O)=O)cc1 | inactive | –
35 | Cn1cc(S(C)=O)c(=O)c2ccc(F)cc21 (stereo not given) | inactive | –
36 | Nc1c2c(nc3ccccc13)CCCC2O (stereo not given) | inactive | –
37 | NCCCNCCSP(=O)(O)O | – | 10.3% [at 6.98 µM]
38 | C/C=C(\C)C#N | inactive | –
39 | CCCCCCCCS(=O)(=O)Cl | inactive | –
40 | Cc1nc2c([nH]1)c(=O)n(C)c(=O)n2Cc1ccco1 | inactive | –
